Source: PubChem BioAssay AID2318 (National Center for Advancing Translational Sciences (NCATS), 2010)
The other results are listed elsewhere or left out. Results filed as inconclusive are left out. Calls of active or inactive are those of the source. Calls follow the shape of the full dose curve.

Experiment: Cycloheximide Counterscreen for Small Molecule Inhibitors of Shiga Toxin (Confirmatory); as to activity (activation): 0% is about no effect
Conditions: protein synthesis reporter, Shiga toxin assay; series mostly up to 38.3 µM; activity (activation): at the top concentration
Potency is read from the fitted curve at half-maximal effect.

SMILES | activity (activation) | Potency
CCCc1nc2ccccc2c(=O)n1NC(=O)c1c(O)c2ccccc2[nH]c1=O | -5.8% (inactive) | –
CN(Cc1nc2ccc(F)cc2[nH]1)Cc1nc(CC2CC2)no1 | 0.109% (inactive) | –
CC(=O)c1ccc(N2CCN(C(=O)c3ccc4nc[nH]c4c3)CC2)cc1 | 6.86% (inactive) | –
COc1ccccc1N1N=C(c2cccs2)CC1c1ccccc1 (stereo not drawn) | -0.737% (inactive) | –
O=C(c1cc(-c2cccc(O)c2)on1)N1CCc2ccccc2C1 | 6.25% (inactive) | –
CSCc1cc(N2CCOCC2)nc(SCc2ccc(Cl)cc2Cl)n1 | 0.955% (inactive) | –
C=CCNC(=O)c1ccc(C)c(Br)c1 | 0.854% (inactive) | –
CCN1CCN(Cc2c(O)ccc3c(=O)c(-c4ccc(OC)c(OC)c4)c(C(F)(F)F)oc23)CC1 | 0.38% (inactive) | –
O=C(COC(=O)c1cccs1)Nc1ccccc1Cl | -0.535% (inactive) | –
Cc1nc(SCC(=O)Nc2cc(C)on2)c2c3c(sc2n1)CCCC3 | -1.97% (inactive) | –
Nc1nonc1C(=O)NCCc1ccccc1 | 2.33% (inactive) | –
COc1ccc(-c2noc(COc3ccc(Cl)c(C)c3)n2)cc1 | -0.685% (inactive) | –
COc1ccc(C(=O)Nc2ccccc2C(=O)NCc2ccco2)cc1 | -0.236% (inactive) | –
Cc1cc(C(=O)COC(=O)C2CC2)c(C)n1-c1ccc(F)cc1 | – | 2000 nM (active)
COc1ccc(S(=O)(=O)Nc2ccc3c(c2)OCO3)cc1Cl | 4.32% (inactive) | –
Cc1ccc(-c2cc(C(=O)N3CCc4ccccc4C3)no2)cc1 | 8.15% (inactive) | –
CCOc1ccc(NC(=O)Nc2ccc(N(C)C(C)=O)cc2)cc1 | -0.368% (inactive) | –
COc1ccc(N(CCC#N)S(=O)(=O)c2ccc(Cl)cc2)cc1 | -0.698% (inactive) | –
